The text below walks through data of the supplement of paper PMC6555819.

In this assay the test system is VDR homodimer (NR concentration 270 nM). The experiment in a line: PBM binding z-score (relative to random genomic background probes); higher = stronger binding; sequences stand for … in GC…GCGATTGACAGCGTAGAATGAAGG
Put shortly:
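Custom Agilent 4×180K protein-binding microarrays carried double-stranded probes, each with a 34-nt variable region. These regions held direct-repeat seeds, single-nucleotide variants, half-site ablations and random human genomic background sequences. Ligand-free nuclear receptor dimers were incubated on the arrays for 1 h, antibodies against each partner (one per run) detected binding, and scanned fluorescence was regression-normalized. Binding z-scores take the random background probes as reference.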
As for AGTCAAAGTTCACTAGGTAACGTTAGATTCAGCT, the PBM binding z-score turned out to be 3.87.
Then ACTAGCAGGCCTAGGGTCACTCAAGATTAGTCCG, with 1.07; and TCTGCTAGGTCAACGATGGTCAGCTCATCTGCTA, with -0.436.
In turn, ATCTCTAGGTAACCAAGTTTAGTGAATGCCGAAC registered a PBM binding z-score of 0.855.
Then CCTACTGGGCAATCAGGTCATTGATATCAACGTT, with 1.29; and CGAACTAGGTCATTGACAGGTCAGTGAATAGTAA, with 2.04.
On to TCTTGTAGATCAATCAGGTTAAGAAAGCCTGAGT, for which the PBM binding z-score was determined as 0.0655.
Then CGAACTAGGCCATCCAGGACAGTGAATACATTGA, with 0.275; and CATACAGGGTCAGCTAGGCCAGAGTGGGGACGGC, with 1.59.
CCTAGTTGATCAGGAGGTCACACACCGGATATGA gave a PBM binding z-score of 3.06.
In turn, AGAACGAGGGCAATGAGATGATAGCACGGGTGGC displayed a PBM binding z-score of 0.718.
Take AGAATGAGGTTATTCAGATCAGGGAATTGCGGTC: the PBM binding z-score was 1.53.
For ATCTCTAGGTAAAGTTCCGTGAAAGATCGATAGA, the PBM binding z-score is 0.431.
Sequence CTCGAAAGGTCGTGCTCAGGTGAGCATACCAAAC showed a PBM binding z-score of 0.533.
CGTACTAGGTCATCCAGGACAGTGAATACATTGA gave a PBM binding z-score of 1.81.
As for CAGCCTAGGTCAGGGCCAGGATAGGAGGAACGTT, the PBM binding z-score is -0.171.
For the sequence GATACAGGGTCAGCTAGAGGCCTGAGTATGGAAA, the PBM binding z-score is 0.311.
The value for CCGATTAGGTTATGGGGCATTCAGGCAACGGTGA was 0.143; that for ATCACTAGGTAACAAGTTCAGTGAAAGAGAGGAC was 2.7; that for ATCTCTAGCTAAAGTTCAGTGAAAGATCGATAGA was 1.9.
The value for AGAATGTGGTTACCAAAGATCAGGGAAACGCTTG was -0.534; that for GCTAGCAGGCCATTTGGATCACTCAATGACGGGC was -0.518; that for ATCGAAAGGTCGAGGTGAGTATTGAGAAAGGGAA was 0.377.
Then GCGACTGGGGCATCAGCAGGTTACAATAACTTAA, with -0.0954.
The sequence ATCGAAAGGTCGTGCGGTGAGTATACAGAAAGGC yielded a PBM binding z-score of 1.31.
As to ATATGTAGATTAGCTGGGGTCATTCAGACTAGGC, the PBM binding z-score turned out to be 4.47.
Then ACTGTTAGTTGAGACGAGGGCAACCGATAGGTTG, with 0.808; and TAGCCTAGGTCATGCGGGCTAGTATAGTGTCGGC, with 0.2; and ATCACTAGGTAAAGTTCAGTGAAAGATCGATAGA, with 2.29.
Then TCATATAGGTAAAAGGTGTAAGTCGGTGTGGTAA, with 0.313.
On to CCGAATGGGGCAAGGTTACCATAACGCACAGCCA, for which the PBM binding z-score is 0.214.
The value for ATCTCTAGGTAACAAGTTCACTGAAAGAGAGGAC was 3.99; that for GCGACTCGGGCAAAGCAGGTTACCATAAGGTTGG was -0.533.
The value for ATCGAAAGGTCGAGATGAGTATAGAGAAAGGGAA was 0.309.
The value for ATATGTAGGTTAAGGGTCATTCGGGTTGGTTCGC was 5.4.
In turn, AGAATGAGGTTATACGTAGATCAGGTAAGAAAGT returned a PBM binding z-score of 0.844.
Then GCTTACGGGTCAAGGGTTATAGCATGAATAGAAT, with 0.975; and AATCCAGGGTCACTAGGCCAGAGTAGGTACGAAT, with 2.57.
Then ATCTCTAGGTCAAGTTCAGTGAAAGATCGATAGA, with 3.44; and GCTTGTAGATCAAGGTCAAGAAAGACTAAGCTAA, with 1.37.
